Experimental data: PubChem BioAssay (NCI)
The panel holds about 83,000 compounds, 20% with a hit somewhere; the sample as a whole holds those more often.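 Single-dose data. Exposure time 48 hours. Values below 10 considered active.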 Unmarked numbers belong to inactive results. Calls of active or inactive are those of the source.

system: U251 CNS; test: NCI-60 one-dose screen, 48 h (100 = growth as untreated, 0 = no growth, -100 = all killed); conditions: 10 µM unless noted

Row | SMILES | growth
1 | CN(C)CCN1C(=O)c2cccc3c(-c4ccc(-c5nc6c7ccccc7c7ccccc7c6[nH]5)cc4)ccc(c23)C1=O | 95.5%
2 | O=C(Nc1ccc(N2CCCCC2)c(Cl)c1)c1ccc(Br)o1 | 68.5%
3 | COc1ccc(OC)c(Nc2nc3nonc3nc2Nc2cccc(Br)c2)c1 | 3.05% (active)
4 | O=C(NCCN1CCC(O)CC1)c1cc2c(o1)C(=O)c1ccccc1C2=O | -88.1% (active)
5 | COc1cc(/C=C/C(=O)c2cccc(-n3cc(-c4ccccc4)[nH]c3=O)c2)cc(OC)c1OC | -78.6% (active)
6 | Fc1ccc(Nc2nc(Nc3ccc(-c4nc5ccccc5[nH]4)cc3)c3cn[nH]c3n2)cc1 | 33.5%
7 | COc1ccc(-c2nc3sc4c(c3c(=O)[nH]2)CCCC4)c2ccccc12 | 6.38% (active)
8 | O=[N+]([O-])c1ccccc1C(O)Cc1ccc2ccccc2n1 (centres undefined) | 96.9%
9 | N#Cc1c(NC(=O)c2ccccc2I)sc2c1CCCC2 | 29.7%
10 | NC(=O)c1c(NC(=O)c2ccc(C(F)(F)F)cc2Cl)sc2c1CCC(=O)C2 | -5.53% (active)
11 | COc1cc(CNC(=O)/C=C/C=C/c2ccc3c(c2)OCO3)ccc1OCc1cn(-c2ccc(Cl)c(Cl)c2)nn1 | -57.5% (active)
12 | CSc1ccc(Cl)c(C(=O)Nc2sccc2C(N)=O)c1 | 94.3%
13 | COc1cc(-c2cccc([N+](=O)[O-])c2)c(-c2nc(-c3ccccc3)c(-c3ccccc3)n2C2CC2)cc1OC | 67.3%
14 | O=C(/C=C/C12c3ccccc3C(c3ccccc31)C1C(=O)NC(=O)C12)c1ccc(Cl)cc1 (centres undefined) | -10.9% (active)
